Measured potencies and affinities stand elsewhere. Inconclusive results are not listed. Active and inactive are the calls of the source.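 The calls were made as follows: active = curve fit gives half-maximal inhibition potency at or below twice the top tested dose in every run; inconclusive = runs disagree, flat partial inhibition, or poor curve fit; inactive = inactive in every run, flat, reversed or weak.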
Biological target: Glycogen synthase kinase-3 beta (Homo sapiens) (UniProt P49841)
Assay: GSK3beta kinase inhibitors, dose response, biochemical, microfluidics, dry powder samples, set 2 (AID 623989)

Chain of Glycogen synthase kinase-3 beta (Homo sapiens) (P49841 whole entry, looked up): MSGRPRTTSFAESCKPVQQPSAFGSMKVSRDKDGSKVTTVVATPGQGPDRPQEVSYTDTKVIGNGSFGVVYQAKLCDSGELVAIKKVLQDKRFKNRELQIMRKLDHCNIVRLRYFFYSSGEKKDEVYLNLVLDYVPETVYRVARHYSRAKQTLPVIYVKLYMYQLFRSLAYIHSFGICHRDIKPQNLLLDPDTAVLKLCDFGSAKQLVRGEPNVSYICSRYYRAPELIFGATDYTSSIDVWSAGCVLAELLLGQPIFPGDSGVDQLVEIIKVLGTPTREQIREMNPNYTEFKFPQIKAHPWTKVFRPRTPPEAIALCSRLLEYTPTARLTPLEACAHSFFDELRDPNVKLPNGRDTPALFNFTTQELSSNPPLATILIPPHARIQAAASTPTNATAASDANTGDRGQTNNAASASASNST

COc1cc(C(=O)N2CCN(c3ccccn3)CC2)cc(OC)c1OC
outcome: inactive

Reference: PubChem BioAssay AID623989 (Broad Institute, 2012)
